Shown are actives, neighbours in structure and some others; about 6% of the full set was active somewhere.
D3 ag: qHTS of D3 Dopamine Receptor Agonist: qHTS. max activation, %. AID 652048, 2013. D3R DiscoveRx beta-arrestin cells, luminescence, 90 min. 410,000 compounds, 0.58% hits; in the data active = max activation above about 30%
Target sequence (P35462 whole entry, looked up): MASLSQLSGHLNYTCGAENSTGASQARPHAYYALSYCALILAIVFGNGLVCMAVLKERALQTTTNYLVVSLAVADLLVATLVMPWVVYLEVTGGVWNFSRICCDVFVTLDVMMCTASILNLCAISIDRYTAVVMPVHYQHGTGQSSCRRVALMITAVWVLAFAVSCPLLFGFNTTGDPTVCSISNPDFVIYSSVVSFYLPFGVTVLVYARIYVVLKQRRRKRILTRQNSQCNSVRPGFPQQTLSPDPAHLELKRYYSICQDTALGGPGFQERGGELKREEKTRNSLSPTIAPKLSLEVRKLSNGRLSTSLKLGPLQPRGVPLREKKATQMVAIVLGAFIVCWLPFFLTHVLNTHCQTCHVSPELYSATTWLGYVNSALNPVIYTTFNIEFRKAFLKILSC
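Agonist-mode cell screen: cells plated at 1500/well and incubated overnight at 37 °C, then exposed to library compounds for 90 min at 37 °C. Detection reagent was added for 30–60 min at room temperature, and luminescence was read.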
DRD3 antagonist: qHTS of D3 Dopamine Receptor Antagonist: qHTS. D(3) dopamine receptor (Homo sapiens), P35462. D3R cells, DiscoveRx beta-arrestin luminescence, antagonist mode; hits give low values. max response, negative = inhibition, %. 360,000 compounds, 2.5% hits. AID 652054, 2013; in the data active = max response below about -50%; inconclusive = no clear call, values can overlap the other calls
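Cells plated overnight at 1500 cells/well, then exposed to library compounds with dopamine controls for 90 minutes at 37 degrees C. DiscoveRx reagent added for 30–60 minutes at room temperature; luminescence read, quantitative HTS format.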
D1 antagonist: Antagonist of Human D 1 Dopamine Receptor: qHTS | D(1A) dopamine receptor (Homo sapiens), P21728 | HEK293 TREx D1 cells, calcium flux, dopamine EC80; hits give low values | activity change, negative = inhibition, % at 10 µM | 360,000 compounds, 3.2% hits; in the data active = activity change below about -30%
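Calcium flux readout: force-coupled, inducible Hek293 Trex D1 line, cells induced overnight at 30 C with tetracycline, dye-loaded 30–90 min at RT. Antagonism scored against EC80 dopamine challenge given 180 s after compound.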
D1 potentiator: Potentiators of Human D1 Dopamine Receptor: qHTS | 360,000 compounds, 0.036% hits | potentiation, % at 10 µM | D(1A) dopamine receptor (Homo sapiens), P21728 | HEK293 TREx D1 cells, calcium flux, dopamine EC20 potentiation; in the data active = potentiation above about 30%
D1 ag: Allosteric Agonists of the Human D1 Dopamine Receptor: qHTS. activation, % at 2 µM. HEK293 T-REx D1 cells, calcium flux, agonist mode. 360,000 compounds, 1% hits. AID 504660, 2011; in the data active = activation above about 30%
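Inducible HEK293 T-REx D1 cells, force-coupled to calcium signalling, were plated at 4000 cells/well with tetracycline and held overnight at 30 C. After no-wash calcium dye loading, compound-evoked calcium rise over 180 s flagged agonists.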
A number is an active result; – = inactive; ? = inconclusive; · = no result shown.

SMILES	D3 ag	DRD3 antagonist	D1 antagonist	D1 potentiator	D1 ag
CC(=O)CC/C=C(\C)CC/C=C(\C)CC/C=C(\C)CCC=C(C)C	–	·	·	·	·
CC(C)(C)c1ccc(S(=O)(=O)N(CCCN2CCOCC2)Cc2cccs2)cc1	–	-67	-33	–	–
COc1ccc(C(=O)CC(=O)C(=O)Nc2ccc(C)cc2Cl)cc1	–	-64	–	–	–
COc1ccccc1Cn1c(=S)[nH]c2cc(C(=O)N3CCCC3)ccc2c1=O	–	–	–	–	–
CCOC(=O)/C=C/C(=O)Nc1ccc(Oc2ccccc2)cc1	–	–	-36	–	–
CCc1ccc(N2CC(C(=O)Nc3ccc4c(c3)OCO4)CC2=O)cc1 (stereo not drawn)	–	–	–	–	–
O=C(CNC(=O)c1ccc(S(=O)(=O)N2CCCC2)cc1)N/N=C/c1ccc(Cl)cc1Cl	–	–	–	–	–
COc1cccc(/C=N/n2c(SC)nnc2-c2ccccc2)c1O	–	–	–	–	30
COc1ccc(CCNC(=O)COc2ccc(N(C)S(=O)(=O)c3ccc(C)cc3)cc2)cc1	–	–	-31	–	–
CCCOP(=O)(OCCC)C(Nc1ccc(C(C)C)cc1)c1ccc([N+](=O)[O-])cc1 (stereo not drawn)	–	–	-33.0	–	–
CN(C(=O)CSc1nnc(-c2ccco2)n1Cc1ccccc1)C1CCS(=O)(=O)C1 (stereo not drawn)	–	–	-37.0	–	–
O=C(COc1ccc(F)cc1)Nc1ccccc1C(=O)OCc1cc(=O)n2ccsc2n1	–	·	–	–	–
CCOc1ccc(N(CC(=O)NCCOc2ccc(C)cc2)S(=O)(=O)c2ccccc2)cc1	–	–	-38	–	54
C=CCc1cccc2cc(-c3nc4ccc(C)cc4[nH]3)c(=O)oc12	–	·	-41.9	–	65.7
O=C(c1ccccc1F)N1CCN(C2CCC(c3ccccc3)CC2)CC1 (stereo not drawn)	–	–	–	–	–
Cc1cc(C)n(C(C)CC(=O)Nc2ccc3c(c2)OCCO3)n1 (stereo not drawn)	–	–	–	–	–
O=c1c2c(n3cnnc3n1-c1ccccc1)-c1ccccc1CC21CCCC1	–	–	–	–	–
COc1ccc2cc1Oc1ccc(cc1)CC1c3c(cc(OC)c4c3Oc3cc5c(cc3O4)CCNC5C2)CCN1C (stereo not drawn)	–	–	-41	–	–
CN(C)c1ccc(/C=C2\SC(=S)N(Nc3ncc(C(F)(F)F)cc3Cl)C2=O)cc1	–	–	-62.9	–	168.1
CCOC(=O)c1sc(NC(=O)/C=C/c2ccc(OCC)cc2)c(C(=O)OCC)c1C	–	·	–	–	–
Cc1ccccc1C(=O)NNC(=S)NC(=O)c1cccs1	–	–	–	–	136.4
COc1cccc(-n2c(=O)c3c(C)c(C(=O)N(C)C)sc3n(Cc3ccc(F)cc3Cl)c2=O)c1	–	·	-31	–	–
Brc1cccc(OCCN2CCOCC2)c1	–	?	–	–	–
Cn1c(=O)c2cc(C(=O)Nc3cccc(C#N)c3)sc2c2ccccc21	–	·	–	–	–
COCc1cc(C)n(CC(=O)Nc2cccc(C(C)=O)c2)c(=O)c1C#N	–	·	–	–	–
SMILES	D3 ag	DRD3 antagonist	D1 antagonist	D1 potentiator	D1 ag
Cc1ccc(-n2ncc(C(=O)Nc3ccc4c(c3)OCO4)c2C2CCN(C(=O)OC(C)(C)C)CC2)c(C)c1	–	·	–	–	–
COc1ccc(NC(=O)CCCNS(=O)(=O)c2cccs2)cc1	–	–	–	–	–
CC(C)C(OC(=O)CNC(=O)c1ccccc1)C(=O)Nc1cc(C(F)(F)F)ccc1Cl (stereo not drawn)	·	·	–	–	–
COc1ccc(NC(=O)c2cc([N+](=O)[O-])ccc2O)cc1	–	–	-31	–	–
Cn1cccc1-c1cc(C(=O)N/N=C/c2cc(Br)ccc2O)[nH]n1	–	–	–	–	–
Cc1ccc(S(=O)(=O)N[C@H](CNCc2ccccc2)C(C)C)cc1	–	-91	·	·	·
Cc1ccc(-n2ncc3c(NCCO)ncnc32)cc1Cl	–	·	-39.3	–	–
CCCCCCn1c(SCC(=O)OC)nc2c1c(=O)[nH]c(=O)n2C	–	–	–	37	–
CCOC(=O)C1CCC(CN(Cc2cccc(Br)c2)S(=O)(=O)c2ccc(C)cc2)CC1 (stereo not drawn)	–	·	–	–	32
Cc1cccc[n+]1CC(=O)/C=C1\N(C)c2ccccc2C1(C)C	–	–	–	–	–
CCOc1ccc(CN(C)C(=O)c2ccc(NC(=O)CC3SC(N4CCCC4)=NC3=O)cc2)cc1 (stereo not drawn)	–	–	–	–	–
Cc1cc(C)n2nc(SCC(=O)Nc3ccc(S(=O)(=O)N(C)C)cc3)nc2n1	–	–	-39.1	–	–
CN(C)CCCOc1nn(Cc2ccccc2)c2ccccc12	–	-93	-31	–	–
Cn1c(-c2ccc(Cl)nc2)nc2cc(Cl)ccc21	–	–	-33	–	–
N#Cc1c(-c2ccccc2)c(C#N)c2nc3ccccc3n2c1N	–	–	–	–	–
CCOC(=O)CS(=O)(=O)c1ccc(O)cc1	–	–	–	–	–
COc1ccc(-c2cc(C(F)(F)F)nc(SCCC(=O)Nc3ccccc3F)n2)cc1	–	·	–	–	–
Cc1noc(C)c1NC(=O)N(C)C[C@@H]1OCc2cn(nn2)CCCC(=O)N([C@H](C)CO)C[C@H]1C	–	–	·	·	·
C[C@]12c3[nH]c4cc(-c5ccco5)ccc4c3CCN1C(=O)[C@@H](CC(=O)NCCC1=CCCCC1)C[C@@H]2C(=O)N1CCOCC1	–	–	·	·	·
COc1ccc(-c2oc3ccccc3c(=O)c2OC(=O)c2ccc(C)cc2)cc1	–	–	–	–	–
CSc1nnc(NC(=O)C23CC4CC(CC(C4)C2)C3)s1	–	–	–	–	–
C=C(C)[C@@H]1CC=C(CN2CCN(Cc3ccccc3)CC2)CC1	–	-65	–	–	–
COc1cc(NC(=O)NCCN2CCN(c3ccc(Cl)cc3)CC2)ccc1C	–	?	–	–	64
COc1ccc(C(=O)NCCC(=O)NCc2cc(=O)n(C)c(=O)n2C)cc1	–	–	-51.2	–	–
Cc1ccc(Cl)cc1NC(=O)CSC(N)=O	–	-68	–	–	–
CC(C)c1ccc(N(C(=O)c2snc(C(N)=O)c2N)C(C(=O)NCC2CCCO2)c2ccc(N(C)C)cc2)cc1 (stereo not drawn)	–	–	–	–	57.0
O=C(O)c1cccc(-n2c(/C=C/c3ccccc3)nc3ccccc3c2=O)c1	–	–	–	–	–
CCn1c(=O)c2cc(C(=O)N3CCN(c4cccc(Cl)c4)CC3)sc2c2ccccc21	–	·	–	–	–
